Source: PubChem BioAssay (NCATS)
Inconclusive results are not listed. Unless noted, calls come from the whole dose curve; as a rule, active = well fitted curve in either direction with a large enough effect (not every such curve was filed as active); inconclusive = small, poorly fitted or top-dose-only effect, or another doubt; inactive = flat fitted curve, though single readings scatter.

Legend:
[1] = AP1 Signaling Pathway (AID 357); conditions: ME-180 AP-1-bla reporter, EGF-induced, beta-lactamase ratio, 5 h; at 17.2 µM (top of the series) unless noted;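 note: ME-180 reporter cells stimulated with EGF at its EC50 level; % is set by controls: 0 for no effect and ±100 for the full control effect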
In short: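 Cells are seeded overnight, exposed to compound titrations and an EC50 level of EGF for 5 hours at 37 °C, then loaded with CCF4 dye for 2.5 hours. Beta-lactamase activity under the AP-1 element is read as a blue/green ratio.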

[2] = Stat Signaling Pathway (AID 446); conditions: ME-180 SIE beta-lactamase reporter, IL-6 stimulated, 5 h; at 17.2 µM (top of the series) unless noted;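 note: ME-180 cervical cancer cells given 40 pM IL-6 alongside compound; SIE-controlled beta-lactamase reporter measured as 460/530 nm FRET emission ratio; % is set by controls: 0 for no effect and ±100 for the full control effect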
In short: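 ME-180 cells carrying a SIE-driven beta-lactamase reporter are stimulated with 40 pM IL-6 for 5 h at 37C in the presence of compound. The 460/530 nm FRET substrate ratio is read after 2.5 h at RT. Data are normalised to 300 pM IL-6 and to 125 nM JAK inhibitor controls.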

[3] = molecular target: Glucocorticoid receptor (Homo sapiens) (UniProt P04150); test: GR-GFP Redistribution (AID 450;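 active = compounds whose dose series gives a full or clear partial fitted curve of increased nuclear translocation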; note: potency is the fitted concentration of half-maximal effect)
Glucocorticoid receptor (Homo sapiens), sequence (P04150 whole entry, looked up): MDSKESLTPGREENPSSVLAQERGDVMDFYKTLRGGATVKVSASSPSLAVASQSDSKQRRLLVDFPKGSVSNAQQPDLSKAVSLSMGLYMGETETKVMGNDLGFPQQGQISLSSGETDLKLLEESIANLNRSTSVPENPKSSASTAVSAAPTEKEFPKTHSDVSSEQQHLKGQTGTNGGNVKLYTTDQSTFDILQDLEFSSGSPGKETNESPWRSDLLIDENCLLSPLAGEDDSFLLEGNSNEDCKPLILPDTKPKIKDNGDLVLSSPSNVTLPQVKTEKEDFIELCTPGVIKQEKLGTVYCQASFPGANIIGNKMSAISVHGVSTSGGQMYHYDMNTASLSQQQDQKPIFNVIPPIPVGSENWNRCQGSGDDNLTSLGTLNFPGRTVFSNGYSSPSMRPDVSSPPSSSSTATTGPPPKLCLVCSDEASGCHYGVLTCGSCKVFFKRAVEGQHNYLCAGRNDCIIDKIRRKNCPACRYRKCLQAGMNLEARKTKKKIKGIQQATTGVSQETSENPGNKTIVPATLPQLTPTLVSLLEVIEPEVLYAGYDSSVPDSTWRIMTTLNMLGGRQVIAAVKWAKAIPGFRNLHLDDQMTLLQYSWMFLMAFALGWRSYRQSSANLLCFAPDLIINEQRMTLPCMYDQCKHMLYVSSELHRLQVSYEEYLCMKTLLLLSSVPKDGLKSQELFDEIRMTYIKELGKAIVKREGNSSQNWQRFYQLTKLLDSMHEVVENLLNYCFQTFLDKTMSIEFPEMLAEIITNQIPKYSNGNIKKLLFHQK

CCNC(=O)N(C(=O)NCC)n1c(C)nnc1C
inactive: activity change, negative = inhibition [1] 6.49% | activity, negative = inhibition [2] 12.4% | Potency [3] > 20.6 µM

CCc1nc2n[nH]c(N)c2c2c1CCCC2
inactive: activity change, negative = inhibition [1] -12.2% | activity, negative = inhibition [2] -2.34% | Potency [3] > 20.6 µM

COc1cccc(C2=CC(c3ccc(N(C)C)cc3)n3nnnc3N2)c1 (centres undefined)
inactive: activity change, negative = inhibition [1] -12.2% | activity, negative = inhibition [2] 14.4% | Potency [3] > 20.6 µM

Cc1ccc2cc(CN(C(=O)c3ccco3)c3ccccc3C)c(=O)[nH]c2c1
inactive: activity change, negative = inhibition [1] -25.5% | activity, negative = inhibition [2] -12.8% | Potency [3] > 20.6 µM

Cc1ccccc1OCc1nc2ccccc2c(=O)n1NC(=O)c1ccco1
inactive: activity change, negative = inhibition [1] 4.16% | activity, negative = inhibition [2] 1.48% | Potency [3] > 20.6 µM

COC(=O)c1ccc(CSc2ncnc3c2sc2nc(N4CCOCC4)c4c(c23)CCCC4)o1
inactive: activity change, negative = inhibition [1] 20.1% | activity, negative = inhibition [2] 25.6% | Potency [3] > 20.6 µM

CC1(C)Cc2c(C#N)c(SCCOc3ccccc3)nc(N3CCOCC3)c2CO1
inactive: activity change, negative = inhibition [1] -5.93% | activity, negative = inhibition [2] -22.3% | Potency [3] > 20.6 µM

Cc1ccc2c(c1)[C@@H]1CN(C)CC[C@@H]1N2S(=O)(=O)c1ccc(F)cc1
inactive: activity change, negative = inhibition [1] 12.8% | activity, negative = inhibition [2] 5.84% | Potency [3] > 20.6 µM

CCC(=O)Nc1c(C#N)c2nc3ccccc3nc2n1C1CCCCC1
inactive: activity change, negative = inhibition [1] -0.0903% | activity, negative = inhibition [2] 20.4% | Potency [3] > 20.6 µM

COc1cccc(C2/C(=C(/O)c3ccc(C)cc3)C(=O)C(=O)N2Cc2ccco2)c1 (centres undefined)
inactive: activity change, negative = inhibition [1] 2.99% | activity, negative = inhibition [2] -9.32% | Potency [3] > 20.6 µM

Clc1ccc(Cl)c(-c2ccc(/C=N/c3ncn[nH]3)o2)c1
inactive: activity change, negative = inhibition [1] -20.5% | activity, negative = inhibition [2] -6.04% | Potency [3] > 20.6 µM

N#Cc1c(NCCCO)nc(-c2ccccc2)c2c1CCCC2
inactive: activity change, negative = inhibition [1] -2.16% | activity, negative = inhibition [2] -5.59% | Potency [3] > 20.6 µM

CC1CCc2cc(F)cc3c(O)c(C(=O)NCc4ccco4)c(=O)n1c23 (centres undefined)
inactive: activity change, negative = inhibition [1] -28.9% | activity, negative = inhibition [2] -2.44% | Potency [3] > 20.6 µM

Cn1ncc2nc[nH]c(=O)c21
inactive: activity change, negative = inhibition [1] 0.993% | activity, negative = inhibition [2] 7.35% | Potency [3] > 20.6 µM

CCCc1nnc(SCc2ccc(OCC)cc2)n1N
inactive: activity change, negative = inhibition [1] 4.67% | activity, negative = inhibition [2] 10.4% | Potency [3] > 20.6 µM

Cc1nc(N2CCN(Cc3ccccc3)CC2)c(C#N)c2c1COC(C)(C)C2
inactive: activity change, negative = inhibition [1] -29.1% | activity, negative = inhibition [2] -15.6% | Potency [3] > 20.6 µM

CCCCNC(=O)N(C)c1nncnc1C(=O)NC
inactive: activity change, negative = inhibition [1] 16.6% | activity, negative = inhibition [2] 11.5% | Potency [3] > 20.6 µM

C=CCOn1c(=O)c(-c2cc3ccccc3o2)[n+]([O-])c2ccccc21
inactive: activity change, negative = inhibition [1] -28.9% | activity, negative = inhibition [2] -8.42% | Potency [3] > 20.6 µM

CCOc1ccc2c(C)nc(NC3=NC(C)(C)C=C(C)N3)nc2c1
inactive: activity change, negative = inhibition [1] 26.3% | activity, negative = inhibition [2] 25.6% | Potency [3] > 20.6 µM

CCC1CCCCN1c1nc(-c2ccncc2)nc2ccccc12 (centres undefined)
inactive: activity change, negative = inhibition [1] -20.7% | activity, negative = inhibition [2] -2.48% | Potency [3] > 20.6 µM

CCOc1ccc(C2C=C(c3ccccc3)Nc3ncnn32)cc1 (centres undefined)
inactive: activity change, negative = inhibition [1] -28.8% | activity, negative = inhibition [2] -2.5% | Potency [3] > 20.6 µM

CC1CCN(c2[nH]c(=S)c(C#N)c3c2CCCC3)CC1
inactive: activity change, negative = inhibition [1] 10.9% | activity, negative = inhibition [2] -15.1% | Potency [3] > 20.6 µM

COc1cccc(-c2nc(N3CC(C)CC(C)C3)c3ccccc3n2)c1O (centres undefined)
inactive: activity change, negative = inhibition [1] 13.7% | activity, negative = inhibition [2] 8.47% | Potency [3] > 20.6 µM

Cc1nnc(NCc2n[nH]c(=O)c3ccccc23)c2ccccc12
inactive: activity change, negative = inhibition [1] 29.7% | activity, negative = inhibition [2] 25.1% | Potency [3] > 20.6 µM

C=CCn1c(=S)[nH]c2nc3c(cc2c1=O)CCCC3
inactive: activity change, negative = inhibition [1] -14.7% | activity, negative = inhibition [2] -11.2% | Potency [3] > 20.6 µM

CC(C)C(=O)N1CCN(c2nc(-c3ccccc3)c3c(c2C#N)CC(C)(C)OC3)CC1
inactive: activity change, negative = inhibition [1] -2.44% | activity, negative = inhibition [2] 9.79% | Potency [3] > 20.6 µM

CCOC(=O)c1[nH]c2ccc(Br)cc2c1NC(=O)CNC
inactive: activity change, negative = inhibition [1] 18.8% | activity, negative = inhibition [2] -1.05% | Potency [3] > 20.6 µM

COc1ccc(CCNc2oc(COc3ccccc3)nc2C#N)cc1
inactive: activity change, negative = inhibition [1] -23% | activity, negative = inhibition [2] -23.3% | Potency [3] > 20.6 µM

COc1cc(OC)cc(C(=O)N2CCC(N3CCCCCC3)CC2)c1
inactive: activity change, negative = inhibition [1] -0.714% | activity, negative = inhibition [2] 0.747% | Potency [3] > 20.6 µM

Cc1c(C)c2cc(Cl)c(O)c(CN3CCCCC3)c2oc1=O
inactive: activity change, negative = inhibition [1] 17.2% | activity, negative = inhibition [2] 2.68% | Potency [3] > 20.6 µM

COc1cccc(CNc2ncc(Br)cc2Br)c1O
inactive: activity change, negative = inhibition [1] -6.72% | activity, negative = inhibition [2] -21.8% | Potency [3] > 20.6 µM

O=C(CSc1nc2ccccc2c(=O)n1CC1CCCCC1)N1CCOCC1
inactive: activity change, negative = inhibition [1] -23.4% | activity, negative = inhibition [2] -21.6% | Potency [3] > 20.6 µM

C/C(=N\O)C(=O)NCCCNCCCN(C)C
inactive: activity change, negative = inhibition [1] 2.66% | activity, negative = inhibition [2] 14.2% | Potency [3] > 20.6 µM
